Test systems include NCI-H23 lung; NCI-H226 lung; NCI-H322M lung; HOP-62 NSCLC; NCI-H460 lung; HOP-92 NSCLC; NCI-H522 lung; A549/ATCC NSCLC; 786-0 renal; COLO 205 colon; DU-145 prostate; K-562 leukemia; MALME-3M melanoma; MDA-MB-231 breast; RXF 393 renal; SF-268 CNS; SF-295 CNS; SF-539 CNS; UACC-257 melanoma; M14 melanoma.
Common to all, as to test: NCI-60 one-dose screen, 48 h (100 = growth as untreated, 0 = no growth, -100 = all killed)
Common to all, as to conditions: 10 µM unless noted

Each structure is given as a SMILES string. Compounds without any hit were thinned out: in the full panel of roughly 83,000, 20% have a hit.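 For each line, cells grew in 96-well plates with the test compound present at a single concentration for 48 hours.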 Unmarked numbers belong to inactive results. Activity calls are given as the source filed them. Rule for the calls: active = growth percent below 10; inactive = the rest.

Take `CC12CCC3C4CCC(=O)C=C4CCC3C1CC1CC(=O)OC12` (configuration not stated): the growth is 96.2% in the assay on NCI-H23 lung; 93.7% in the assay with NCI-H226 lung; 89.9% in the assay on NCI-H322M lung; 88% with HOP-62 NSCLC; 104% in the assay with NCI-H460 lung; 92.7% in the assay on HOP-92 NSCLC. The growth with NCI-H522 lung was 79%; in the assay with A549/ATCC NSCLC it was 84.5%; with 786-0 renal it was 107%; with COLO 205 colon, 105%; with DU-145 prostate it was 112%; with K-562 leukemia, 95.5%. The growth is 103% in the assay on MALME-3M melanoma; 97.6% in the assay on MDA-MB-231 breast; 110% with RXF 393 renal; 98% in the assay with SF-268 CNS; 103% in the assay on SF-295 CNS; 101% in the assay with SF-539 CNS. Further, in the assay on UACC-257 melanoma, the growth is 80.7%.
Regarding `C[C@]12CC[C@H]3[C@@H](CC=C4c5nc(-c6ccc(Br)cc6)sc5CC[C@@]43C)[C@@H]1CC[C@@H]2O`, the growth is 88.4% in the assay on NCI-H23 lung; 100% with NCI-H226 lung; 94.7% in the assay on NCI-H322M lung; 106% in the assay on HOP-62 NSCLC; 106% in the assay with NCI-H460 lung; 130% with HOP-92 NSCLC. In addition, the growth with NCI-H522 lung is 97.5%; in the assay with A549/ATCC NSCLC, 106%; in the assay with 786-0 renal, 45%; in the assay on COLO 205 colon it was 119%; in the assay on DU-145 prostate it was 108%; in the assay on K-562 leukemia, 76.7%. In addition, the growth in the assay on MALME-3M melanoma was 103%; with MDA-MB-231 breast, 89.5%; in the assay with RXF 393 renal, 3.87% (active); in the assay on SF-268 CNS, 90.2%; in the assay on SF-295 CNS, 63.5%; in the assay with SF-539 CNS, 9.53% (active). Further, the growth in the assay with UACC-257 melanoma is 114%; in the assay with M14 melanoma it was 90.5%.
Turning to `Nc1c(Cl)c(Cl)nc(C(=O)O)c1Cl`, the growth in the assay on NCI-H23 lung was 104%; with NCI-H226 lung, 102%; with NCI-H322M lung, 80.8%; in the assay on HOP-62 NSCLC, 86.9%; in the assay with NCI-H460 lung it was 102%; with HOP-92 NSCLC, 106%. Further, the growth is 98.6% with NCI-H522 lung; 108% in the assay with A549/ATCC NSCLC; 103% in the assay on 786-0 renal; 117% in the assay on COLO 205 colon; 120% in the assay on DU-145 prostate; 83.8% in the assay with K-562 leukemia. In addition, the growth in the assay on MALME-3M melanoma was 83.5%; with MDA-MB-231 breast it was 106%; in the assay with RXF 393 renal, 136%; with SF-268 CNS, 111%; in the assay on SF-295 CNS it was 98.6%; with SF-539 CNS, 84.9%. In addition, the growth in the assay with UACC-257 melanoma is 108%.
In the case of `CC[C@H](CC[C@@H](C)[C@H]1CC[C@H]2[C@@H]3CC[C@H]4C[C@]5(CC[C@]4(C)[C@H]3CC[C@]12C)OO[C@](C)(C(F)(F)F)O5)C(C)C`, the growth is 92.3% in the assay with NCI-H23 lung; 89.7% in the assay with NCI-H226 lung; 91.5% with NCI-H322M lung; 81.7% with HOP-62 NSCLC; 95.1% in the assay with NCI-H460 lung; 87.4% in the assay with HOP-92 NSCLC. Further, the growth in the assay on NCI-H522 lung is 92.8%; in the assay with A549/ATCC NSCLC, 95.3%; with 786-0 renal, 97%; in the assay with COLO 205 colon, 96.4%; in the assay on DU-145 prostate, 97.2%; in the assay with K-562 leukemia, 93.9%. The growth was 86% in the assay on MALME-3M melanoma; 94.5% with MDA-MB-231 breast; 106% in the assay on RXF 393 renal; 87.4% in the assay on SF-268 CNS; 94.6% with SF-295 CNS; 97.8% with SF-539 CNS. The growth in the assay on UACC-257 melanoma was 95.3%; in the assay with M14 melanoma, 97.1%.
As to `CO[C@@H]([CH2][Hg][O]C(=O)c1ccccc1)[C@@H]([CH2][Hg][O]C(=O)c1ccccc1)OC`, the growth in the assay with NCI-H23 lung is 102%; in the assay on NCI-H226 lung it was 93.2%; in the assay on NCI-H322M lung it was 105%; in the assay with HOP-62 NSCLC, 81.8%; in the assay with NCI-H460 lung, 103%; in the assay on HOP-92 NSCLC, 114%. For the same molecule, the growth in the assay on NCI-H522 lung is -53.9% (active); with A549/ATCC NSCLC it was 95.6%; with 786-0 renal, 101%; in the assay on COLO 205 colon, 84.8%; in the assay with DU-145 prostate it was 91.4%; in the assay with K-562 leukemia, 30.1%. Besides, the growth in the assay on MALME-3M melanoma is 35.6%; in the assay with MDA-MB-231 breast it was 88.9%; with RXF 393 renal, 114%; in the assay on SF-268 CNS, 102%; in the assay with SF-295 CNS, 106%; in the assay with SF-539 CNS, 102%. The growth in the assay on UACC-257 melanoma is 90.7%; in the assay on M14 melanoma it was 79.5%.
For the molecule `CC1OC(=O)C(C(C)C)NC(=O)C(C(C)C)OC(=O)C(C(C)C)NC(=O)C(C)OC(=O)C(C(C)C)NC(=O)C(C(C)C)OC(=O)C(C(C)C)NC(=O)C(C)OC(=O)C(C(C)C)NC(=O)C(C(C)C)OC(=O)C(C(C)C)NC1=O` (configuration not stated), the growth is -2.18% (active) in the assay with NCI-H23 lung; 0.0533% (active) with NCI-H226 lung; -3.44% (active) in the assay on NCI-H322M lung; -50% (active) with HOP-62 NSCLC; -11.9% (active) in the assay on NCI-H460 lung; -38.8% (active) with HOP-92 NSCLC. For the same molecule, the growth with NCI-H522 lung was -21.2% (active); with A549/ATCC NSCLC, -41.2% (active); with 786-0 renal it was -6.45% (active); with COLO 205 colon, -81% (active); with DU-145 prostate it was -60.2% (active); in the assay on K-562 leukemia, -38.2% (active). For the same molecule, the growth in the assay on MALME-3M melanoma was 9.37% (active); with MDA-MB-231 breast, -67.9% (active); in the assay with RXF 393 renal it was -63.1% (active); in the assay with SF-268 CNS it was 5.42% (active); with SF-295 CNS, -27.1% (active); in the assay with SF-539 CNS, -91.4% (active). Further, in the assay with UACC-257 melanoma, the growth was -53.5% (active).

These data come from PubChem BioAssay (NCI).
